According to PubChem BioAssay (EPA / NIEHS):
Where “and” joins values, the source holds several entries; their conditions need not be identical. Equal values may be shown once. Records with an inconclusive call do not appear. Where a structure was tested more than once in an assay, its records may differ in their call. Calls of active or inactive are those of the source. Rule for the calls, unless noted: active = hit-call score of the fitted dose curve at least 0.9, where 1 is the maximum; inactive = score below 0.9.

What was measured:
[1] = biological target: human RAR-related Orphan Receptor gamma (RORg), RORC (gene 6097) (UniProt P51449); test: ATG_RORg_TRANS: Attagene TRANS-FACTORIAL HepG2 Assay for human RAR-related Orphan Receptor gamma (RORg) (AID 2283011; active = hit-call score of the fitted dose curve at least 0.9, where 1 is the maximum)
human RAR-related Orphan Receptor gamma (RORg), RORC (gene 6097), sequence (P51449 whole entry, looked up, the tested form may be a part): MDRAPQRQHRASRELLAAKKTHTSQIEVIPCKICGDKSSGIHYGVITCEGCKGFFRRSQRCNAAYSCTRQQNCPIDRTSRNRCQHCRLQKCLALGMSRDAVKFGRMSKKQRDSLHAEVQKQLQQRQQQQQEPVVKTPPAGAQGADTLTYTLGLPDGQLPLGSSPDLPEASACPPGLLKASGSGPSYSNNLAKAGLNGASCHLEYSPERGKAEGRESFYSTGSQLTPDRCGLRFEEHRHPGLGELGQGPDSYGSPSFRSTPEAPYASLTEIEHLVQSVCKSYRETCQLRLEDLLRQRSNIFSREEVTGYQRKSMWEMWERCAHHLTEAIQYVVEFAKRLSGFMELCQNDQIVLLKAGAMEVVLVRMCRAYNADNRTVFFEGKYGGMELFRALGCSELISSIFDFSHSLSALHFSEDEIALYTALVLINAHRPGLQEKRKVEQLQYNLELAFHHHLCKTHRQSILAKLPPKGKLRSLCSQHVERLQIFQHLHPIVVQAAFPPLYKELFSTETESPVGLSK
In short: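 Readout: reporter transcript induction (RT-PCR, fluorescent primer extension, capillary electrophoresis) after 24 h compound exposure of transiently transfected HepG2 cells carrying a RORg-Gal4 chimera and GAL4-UAS reporters; DMSO served as baseline, with increasing signal fitted.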

[2] = biological target: Retinoic acid receptor RXR-alpha (Homo sapiens) (UniProt P19793); test: ATG_RXRa_TRANS: Attagene TRANS-FACTORIAL HepG2 Assay for human Retinoid X Receptor alpha (RXRa) (AID 2283012; active = hit-call score of the fitted dose curve at least 0.9, where 1 is the maximum)
Retinoic acid receptor RXR-alpha (Homo sapiens), sequence (P19793 whole entry, looked up, the tested form may be a part): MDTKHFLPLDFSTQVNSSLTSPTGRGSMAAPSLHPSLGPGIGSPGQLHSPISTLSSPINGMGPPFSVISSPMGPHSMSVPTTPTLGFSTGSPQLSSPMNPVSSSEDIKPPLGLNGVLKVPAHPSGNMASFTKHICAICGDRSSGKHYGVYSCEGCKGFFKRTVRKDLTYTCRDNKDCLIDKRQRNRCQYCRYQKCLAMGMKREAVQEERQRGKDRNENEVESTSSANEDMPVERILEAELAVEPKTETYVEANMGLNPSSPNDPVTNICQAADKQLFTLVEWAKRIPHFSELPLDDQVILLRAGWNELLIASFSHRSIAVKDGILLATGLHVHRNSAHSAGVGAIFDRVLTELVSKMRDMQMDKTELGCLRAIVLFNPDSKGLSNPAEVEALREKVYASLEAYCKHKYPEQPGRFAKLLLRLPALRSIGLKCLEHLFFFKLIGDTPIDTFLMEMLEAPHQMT
In short: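 Transient transfection of human HepG2 with multiple GAL4-UAS reporter constructs; 24 h compound exposure; total RNA isolated, reverse-transcribed, PCR-amplified, 6-FAM labelled, HpaI-cut, resolved by capillary electrophoresis. Positive-direction fit versus DMSO.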

[3] = biological target: human Retinoid X Receptor beta (RXRb), RXRB (gene 6257) (UniProt P28702); test: ATG_RXRb_TRANS: Attagene TRANS-FACTORIAL HepG2 Assay for human Retinoid X Receptor beta (RXRb) (AID 2283013; active = hit-call score of the fitted dose curve at least 0.9, where 1 is the maximum)
human Retinoid X Receptor beta (RXRb), RXRB (gene 6257), sequence (P28702 whole entry, looked up, the tested form may be a part): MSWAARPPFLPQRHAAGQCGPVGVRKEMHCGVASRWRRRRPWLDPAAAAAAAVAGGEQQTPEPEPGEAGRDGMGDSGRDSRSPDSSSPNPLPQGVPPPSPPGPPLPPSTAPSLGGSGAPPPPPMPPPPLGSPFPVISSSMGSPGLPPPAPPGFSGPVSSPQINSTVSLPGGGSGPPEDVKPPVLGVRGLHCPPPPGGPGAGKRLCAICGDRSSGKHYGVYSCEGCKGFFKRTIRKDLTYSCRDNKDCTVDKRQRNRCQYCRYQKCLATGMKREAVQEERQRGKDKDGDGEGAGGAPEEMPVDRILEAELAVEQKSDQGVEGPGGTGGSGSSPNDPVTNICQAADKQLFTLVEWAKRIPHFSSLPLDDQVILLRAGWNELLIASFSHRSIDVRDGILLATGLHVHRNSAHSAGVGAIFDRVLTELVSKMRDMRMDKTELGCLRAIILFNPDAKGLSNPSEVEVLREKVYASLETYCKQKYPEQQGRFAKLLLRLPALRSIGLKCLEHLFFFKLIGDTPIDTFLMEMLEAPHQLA
In short: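 Transfect HepG2 with GAL4-UAS multi-reporter constructs (chimeric NR-Gal4, TRANS format); dose compound 24 h; isolate RNA, RT-PCR, FAM primer extension, HpaI digest; quantify by capillary electrophoresis; positive direction vs DMSO.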

[4] = biological target: human Thyroid Receptor alpha (THRa1), THRA (gene 7067) (UniProt P10827); test: ATG_THRa1_TRANS: Attagene TRANS-FACTORIAL HepG2 Assay for human Thyroid Receptor alpha (THRa1) (AID 2283014; active = hit-call score of the fitted dose curve at least 0.9, where 1 is the maximum)
human Thyroid Receptor alpha (THRa1), THRA (gene 7067), sequence (P10827 whole entry, looked up, the tested form may be a part): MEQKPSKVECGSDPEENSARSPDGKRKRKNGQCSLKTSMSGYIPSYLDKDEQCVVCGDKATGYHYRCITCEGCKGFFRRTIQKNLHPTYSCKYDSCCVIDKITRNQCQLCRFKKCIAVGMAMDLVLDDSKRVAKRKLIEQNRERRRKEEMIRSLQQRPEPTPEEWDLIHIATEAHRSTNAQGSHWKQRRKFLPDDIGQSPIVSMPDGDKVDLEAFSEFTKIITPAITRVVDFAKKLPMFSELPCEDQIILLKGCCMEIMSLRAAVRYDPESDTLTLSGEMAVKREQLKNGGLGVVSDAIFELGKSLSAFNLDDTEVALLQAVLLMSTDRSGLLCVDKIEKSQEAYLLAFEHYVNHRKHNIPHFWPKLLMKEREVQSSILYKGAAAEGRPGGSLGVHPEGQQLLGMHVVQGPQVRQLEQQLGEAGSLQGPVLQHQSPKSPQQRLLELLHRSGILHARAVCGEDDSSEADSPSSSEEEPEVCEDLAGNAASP
In short: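 HepG2 cells transiently transfected with multiplexed GAL4-UAS reporter units for exogenous chimeric THRa1-Gal4; reporter mRNA measured 24 h after dosing by RT-PCR, 6-FAM labelling, HpaI digestion and capillary electrophoresis. Gain-of-signal fitted versus DMSO baseline.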

[5] = read-out: E-selectin (Homo sapiens) (UniProt P16581); test: BSK_3C_Eselectin: BioMAP Diversity Plus: 3C Assay for Eselectin Biomarker Activity (AID 2283015); conditions: primary human endothelial cells (HUVEC); actives raise or lower the signal
In short: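 Primary human umbilical vein endothelial cells (3C system) were dosed with chemical and cell-surface E-selectin measured by ELISA 24 h later. Bidirectional curve fitting used DMSO as negative control and baseline.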

[6] = read-out: Interleukin-1 alpha (IL1a), IL1A (gene 3552); test: BSK_BE3C_IL1a: BioMAP Diversity Plus: BE3C Assay for Interleukin-1 alpha (IL1a) Biomarker Activity (AID 2283016); conditions: primary human bronchial epithelial cells; actives raise or lower the signal
In short: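 BE3C primary human bronchial epithelium; cpd 24 h; IL-1a by ELISA; bidirectional fit vs DMSO; parallel SRB (0.1% SRB, 10% TCA fix, 560 nm) for cytotoxicity.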

[7] = read-out: Monocyte Chemoattractant Protein-1 (MCP1), CCL2 (gene 6347); test: BSK_3C_MCP1: BioMAP Diversity Plus: 3C Assay for Monocyte Chemoattractant Protein-1 (MCP1) Biomarker Activity (AID 2283017); conditions: primary human endothelial cells (HUVEC); actives raise or lower the signal
In short: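 Primary human umbilical vein endothelial cells (3C system) were exposed to test chemical for 24 h, after which MCP-1 was quantified by ELISA. Activity was fitted bidirectionally against DMSO as negative control and baseline.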

[8] = read-out: Monocyte Chemoattractant Protein-1 (MCP1), CCL2 (gene 6347); test: BSK_4H_MCP1: BioMAP Diversity Plus: 4H Assay for Monocyte Chemoattractant Protein-1 (MCP1) Biomarker Activity (AID 2283018); conditions: primary human endothelial cells (HUVEC); actives raise or lower the signal
In short: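 ELISA read-out of MCP-1 from human vascular endothelial primary cells taken at 24 hours after compound exposure. Activity was fitted in both directions relative to DMSO, which served as negative control.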

[9] = read-out: Human Leukocyte Antigen - DR isotype (HLADR), HLA-DRA (gene 3122); test: BSK_3C_HLADR: BioMAP Diversity Plus: 3C Assay for Human Leukocyte Antigen - DR isotype (HLADR) Biomarker Activity (AID 2283019); conditions: primary human endothelial cells (HUVEC); actives raise or lower the signal
In short: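 Primary human umbilical vein endothelial cells (3C system) were dosed with compound and cell-surface HLA-DR was quantified by ELISA at 24 h. Activity was fitted bidirectionally against DMSO as negative control and baseline.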

[10] = read-out: Interleukin-8 (IL8), CXCL8 (gene 3576); test: BSK_3C_IL8: BioMAP Diversity Plus: 3C Assay for Interleukin-8 (IL8) Biomarker Activity (AID 2283020); conditions: primary human endothelial cells (HUVEC); actives raise or lower the signal
In short: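 ELISA read-out of IL-8 from human umbilical vein endothelium, measured 24 h after chemical dosing. Activity is expressed relative to DMSO negative control, with both increases and decreases fitted.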

[11] = read-out: Monokine induced gamma interferon (MIG), CXCL9 (gene 4283); test: BSK_3C_MIG: BioMAP Diversity Plus: 3C Assay for Monokine induced gamma interferon (MIG) Biomarker Activity (AID 2283021); conditions: primary human endothelial cells (HUVEC); actives raise or lower the signal;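 for AC50: MIG protein level measured by immunoassay in the treated endothelial cultures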
In short: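 Read-out is ELISA detection of MIG on human umbilical vein endothelial cells, taken 24 h after dosing. Gain or loss of signal was scored relative to DMSO controls using bidirectional curve fitting.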

[12] = biological target: human Vitamin D Receptor (VDR), VDR (gene 7421) (UniProt P11473); test: ATG_VDR_TRANS: Attagene TRANS-FACTORIAL HepG2 Assay for human Vitamin D Receptor (VDR) (AID 2283022; active = hit-call score of the fitted dose curve at least 0.9, where 1 is the maximum)
human Vitamin D Receptor (VDR), VDR (gene 7421), sequence (P11473 whole entry, looked up, the tested form may be a part): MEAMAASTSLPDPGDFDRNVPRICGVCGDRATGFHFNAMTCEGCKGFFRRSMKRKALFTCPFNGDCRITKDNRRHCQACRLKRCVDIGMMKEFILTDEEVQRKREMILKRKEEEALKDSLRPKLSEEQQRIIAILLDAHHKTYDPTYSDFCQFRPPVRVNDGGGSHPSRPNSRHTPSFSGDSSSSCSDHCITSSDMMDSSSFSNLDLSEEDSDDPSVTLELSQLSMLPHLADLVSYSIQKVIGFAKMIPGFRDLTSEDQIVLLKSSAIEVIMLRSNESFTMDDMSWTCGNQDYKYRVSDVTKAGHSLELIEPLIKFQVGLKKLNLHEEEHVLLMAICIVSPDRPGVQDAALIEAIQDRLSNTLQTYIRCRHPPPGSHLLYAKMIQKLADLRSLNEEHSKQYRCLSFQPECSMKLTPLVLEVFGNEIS
In short: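 HepG2 cells were transiently transfected with multiple GAL4-UAS reporter units, so signal reflects exogenous chimeric receptor-Gal4 activity. After 24 h compound exposure, reporter mRNA was measured by RT-PCR, fluorescent labelling and capillary electrophoresis, fitted for gain of signal versus DMSO.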

[13] = BSK_3C_SRB: Viability Assessment in the BioMAP Diversity Plus: 3C Assay (AID 2283023); conditions: primary human endothelial cells (HUVEC);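 note: fitted both ways against DMSO so a hit may be signal rise or drop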
In short: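 Primary human umbilical vein endothelial cells in the 3C system were read 24 h after compound dosing. Total protein was stained with 0.1% sulforhodamine B after 10% TCA fixation and read at 560 nm, with bidirectional fitting against DMSO as baseline.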

[14] = read-out: Matrix Metallopeptidase 1 (MMP1), MMP1 (gene 4312); test: BSK_BE3C_MMP1: BioMAP Diversity Plus: BE3C Assay for Matrix Metallopeptidase 1 (MMP1) Biomarker Activity (AID 2283024); conditions: primary human bronchial epithelial cells; actives raise or lower the signal
In short: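 Human bronchial epithelial cells (BE3C system) exposed to compound for 24 h; MMP1 then quantified by ELISA. Activity was fitted in both directions relative to DMSO.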

[15] = BSK_3C_Vis: BioMAP Diversity Plus: 3C Assay for Morphology Visualization (AID 2283025); conditions: primary human endothelial cells (HUVEC);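 note: fitted both ways so gain or loss versus DMSO counts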;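 for AC50: light microscopy image of cell morphology used as background control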
In short: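 Chemicals were added to primary human umbilical vein endothelium, cells were incubated 24 h, and morphology was then visualized by light microscopy. Gain or loss of signal was fitted bidirectionally relative to DMSO.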

[16] = read-out: Pselectin, SELP (gene 6403); test: BSK_4H_Pselectin: BioMAP Diversity Plus: 4H Assay for Pselectin Biomarker Activity (AID 2283026); conditions: primary human endothelial cells (HUVEC); actives raise or lower the signal
In short: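 ELISA read-out of P-selectin on human umbilical vein endothelium after 24 h of dosing. Values derive from bidirectional fitting relative to DMSO. Parallel SRB protein staining flagged overt cytotoxicity.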

[17] = read-out: Thrombomodulin, THBD (gene 7056); test: BSK_3C_Thrombomodulin: BioMAP Diversity Plus: 3C Assay for Thrombomodulin Biomarker Activity (AID 2283029); conditions: primary human endothelial cells (HUVEC); actives raise or lower the signal
In short: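 Read-out is ELISA of thrombomodulin on human umbilical vein endothelium 24 h after chemical dosing. Gain or loss of signal is scored relative to DMSO. Overt cytotoxicity is checked in parallel cultures by sulforhodamine B staining.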

[18] = read-out: Urokinase-type plasminogen activator receptor (uPAR), PLAUR (gene 5329); test: BSK_4H_uPAR: BioMAP Diversity Plus: 4H Assay for Urokinase-type plasminogen activator receptor (uPAR) Biomarker Activity (AID 2283030); conditions: primary human endothelial cells (HUVEC); actives raise or lower the signal
In short: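 Primary human umbilical vein endothelial cells were exposed to chemical for 24 h before cell-surface uPAR was quantified by ELISA. Activity was fitted bidirectionally against the DMSO negative control baseline.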

[19] = BSK_BE3C_SRB: Viability Assessment in the BioMAP Diversity Plus: BE3C Assay (AID 2283028); conditions: primary human bronchial epithelial cells;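 for AC50: fitted both ways so AC50 may mark signal gain or loss versus DMSO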
In short: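 Human primary bronchial epithelial cells were exposed to test chemicals for 24 h. Total protein in parallel cultures was then measured by staining with 0.1% sulforhodamine B after 10% TCA fixation, with absorbance read at 560 nm. Activity was fitted bidirectionally against DMSO.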

[20] = BSK_4H_SRB: Viability Assessment in the BioMAP Diversity Plus: 4H Assay (AID 2283027); conditions: primary human endothelial cells (HUVEC);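 note: cells exposed to compound for 24 h before staining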;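 for AC50: curves fitted both ways versus DMSO so AC50 may be loss or gain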
In short: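 Human umbilical vein endothelial cells, 24 h after chemical dosing; total protein measured by 0.1% sulforhodamine B staining after 10% TCA fixation, read at 560 nm. Bidirectional fitting against DMSO.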

Measured: AC50

E-selectin (Homo sapiens), sequence (P16581 whole entry, looked up): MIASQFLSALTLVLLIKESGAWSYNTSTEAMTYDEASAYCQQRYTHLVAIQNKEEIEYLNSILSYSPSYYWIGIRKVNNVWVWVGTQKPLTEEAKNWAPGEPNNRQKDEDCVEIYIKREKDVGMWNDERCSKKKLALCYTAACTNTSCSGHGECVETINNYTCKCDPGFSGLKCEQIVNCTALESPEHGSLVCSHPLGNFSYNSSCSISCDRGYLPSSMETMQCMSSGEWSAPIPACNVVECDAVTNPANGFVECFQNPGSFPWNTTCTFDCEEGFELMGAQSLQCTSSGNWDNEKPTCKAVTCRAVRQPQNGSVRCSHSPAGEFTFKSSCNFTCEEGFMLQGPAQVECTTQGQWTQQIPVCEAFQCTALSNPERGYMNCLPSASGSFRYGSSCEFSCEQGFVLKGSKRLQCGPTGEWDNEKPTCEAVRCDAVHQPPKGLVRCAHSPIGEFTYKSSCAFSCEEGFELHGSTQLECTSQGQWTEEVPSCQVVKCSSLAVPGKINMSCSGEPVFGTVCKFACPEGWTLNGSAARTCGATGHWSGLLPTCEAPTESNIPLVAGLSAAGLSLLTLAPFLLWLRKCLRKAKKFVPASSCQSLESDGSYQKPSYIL

CN(C)CCO
not listed: [19] | [20]
inactive: all other assays above

Cc1cc2c3c(c1)C(c1ccccc1)=N[C@@H](NC(=O)c1ccncc1)C(=O)N3CC2
not listed: [3] | [4] | [10] | [20]
inactive: all other assays above

O=NN(c1ccccc1)c1ccccc1
active: [3] 52.2 µM
not listed: [2] | [4] | [12]
inactive: all other assays above

Oc1c(Cl)c(Cl)c(Cl)c(Cl)c1Cl
active: [5] 14 µM and 10.8 µM | [6] 13.8 µM and 21.4 µM | [7] 13.7 µM | [8] 7.96 µM | [9] 14.7 µM and 13.5 µM | [11] 34.5 µM | [12] 9.71 µM | [13] 15.4 µM and 13 µM | [14] 26.1 µM | [15] 14.1 µM | [16] 8.49 µM and 9.69 µM | [19] 4.33 µM and 28.2 µM | [17] 20 µM | [18] 5.58 µM and 9.79 µM
inactive: [2] | [3] | [4] | [8] | [11] | [12] | [14] | [15] | [17]

CCCN(CCC)N=O
not listed: [2] | [3] | [4] | [12] | [19] | [20]
inactive: all other assays above

CCC(C)c1cc([N+](=O)[O-])cc([N+](=O)[O-])c1O (stereo unspecified)
active: [5] 8.02 µM | [7] 9.99 µM | [8] 5.15 µM | [9] 14 µM | [10] 7.38 µM | [13] 10 µM | [15] 9.8 µM | [16] 10.6 µM | [18] 11.5 µM
inactive: [2] | [3] | [4] | [6] | [11] | [14] | [17]

CCCCCCCCCC[N+](C)(C)CCCCCCCCCC
active: [5] 4.77 µM | [6] 7.76 µM | [7] 3.59 µM | [8] 3.16 µM | [9] 2.22 µM | [11] 5.66 µM | [13] 2 µM | [14] 4.95 µM | [15] 4.15 µM | [16] 1.99 µM | [18] 6.83 µM
inactive: [1] | [4] | [17]

ClC1=C(Cl)[C@]2(Cl)[C@@H]3[C@H]4C[C@H]([C@@H]5O[C@H]45)[C@@H]3[C@@]1(Cl)C2(Cl)Cl
active: [8] 5.75 µM | [9] 7.35 µM | [13] 9.88 µM | [14] 7.22 µM | [20] 3.97 µM
not listed: [1]
inactive: all other assays above

c1cc2ccc3cccc4ccc(c1)c2c34
active: [3] 41.4 µM
not listed: [1] | [10] | [20]
inactive: all other assays above

C[C@]12CCC(=O)C=C1CC[C@@H]1[C@@H]2CC[C@]2(C)C(=O)CC[C@@H]12
not listed: [10] | [12] | [18] | [19] | [20]
inactive: all other assays above

NS(=O)(=O)C(F)(F)C(F)(F)C(F)(F)C(F)(F)C(F)(F)C(F)(F)C(F)(F)C(F)(F)F
active: [5] 32.5 µM and 56.3 µM and 49.4 µM | [6] 43.9 µM and 42.4 µM | [7] 34.4 µM and 47.7 µM and 48.9 µM | [8] 24.8 µM and 37.8 µM and 11.1 µM | [9] 27.1 µM and 42.6 µM and 44.3 µM | [11] 33.3 µM and 51.2 µM and 47.8 µM | [13] 30.8 µM and 44.1 µM and 43.6 µM | [14] 13.4 µM and 7.12 µM and 7.29 µM | [15] 37.5 µM | [16] 27.6 µM and 43.9 µM and 45.9 µM | [20] 26.8 µM and 44.2 µM and 47.6 µM | [17] 10.9 µM and 16.4 µM | [18] 29.3 µM and 43.7 µM and 45.6 µM
inactive: [1] | [2] | [3] | [4] | [6] | [17]

Clc1ccc(Cl)cc1
not listed: [4] | [10]
inactive: all other assays above
